# Sampled rows, rich in hits. Any-hit rate of the full collection: about 3.7%.
# Rv3671c protease = Rv3671c serine protease inhibitors, primary screen, biochemical, fluorescence polarization, M. tuberculosis H37Rv. P9WHR9. hit rate 0.048% among 320,000. inhibition, % at 5.96 µM; in the data active means inhibition above about 38%;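 further: extracellular domain of Rv3671c used as enzyme; 0% = enzyme with DMSO and 100% = no enzyme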
# Mtb UGM inh = M. tuberculosis UGM enzyme inhibitors, primary screen, biochemical, fluorescence polarization, single point; UDP-galactopyranose mutase (Mycobacterium tuberculosis (strain ATCC 25618 / H37Rv)), …; AID 504406, 2011; inhibition, % at 10 µM; purified UGM, fluorescence polarization probe displacement; hit rate 0.06% among 320,000; in the data active means inhibition above about 10%, passing the limit was not always enough; inconclusive means no clear call, values can overlap the other calls
# Mtb bLac sens = beta-lactam sensitization of Mtb H37Rv, H37Rv; M. tuberculosis H37Rv growth with meropenem, percent inhibition; inhibition, % at 25 µM; hit rate 0.27% among 330,000; AID 434955, 2010; call rule not given here;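 further: growth measured after seven days incubation then overnight dye step; 0% = bacteria only wells and 100% = bacteria with antibiotic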
# FadD28 binding = inhibitors of FadD28 bisubstrate probe binding, primary screen, biochemical, fluorescence polarization, single point | inhibition, % at 12.5 µM | AID 588549, 2011 | hit rate 0.22% among 360,000 | Mycobacterium tuberculosis FadD28 fatty-acid-AMP ligase; in the data active means inhibition above about 8.5%, passing the limit was not always enough; inconclusive means no clear call, values can overlap the other calls
# GDH-TPI counter-1 = GDH-TPI coupling enzyme inhibitors, primary screen, artefact control for M. tuberculosis FBA inhibitor project, biochemical, absorbance, full deck; GDH-TPI coupled enzyme counterscreen, NADH absorbance; inhibition, % at 4.8 µM; hit rate 1.2% among 360,000; in the data active means inhibition above about 30%;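 further: 0% = DMSO wells and 100% = wells lacking the enzyme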
# FBA Mtb inh = Mtb FBA enzyme inhibitors, primary screen, biochemical, fluorescence, strain H37Rv | Fructose-bisphosphate aldolase (Mycobacterium tuberculosis (strain ATCC 25618 / H37Rv)), … | purified M. tuberculosis FBA, fluorescence read-out | inhibition, % at 1 µM | hit rate 2.3% among 360,000 | AID 588726, 2011;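 further: 0% = vehicle and 100% = reference inhibitor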
# Target sequence (P9WQA3 whole entry, looked up): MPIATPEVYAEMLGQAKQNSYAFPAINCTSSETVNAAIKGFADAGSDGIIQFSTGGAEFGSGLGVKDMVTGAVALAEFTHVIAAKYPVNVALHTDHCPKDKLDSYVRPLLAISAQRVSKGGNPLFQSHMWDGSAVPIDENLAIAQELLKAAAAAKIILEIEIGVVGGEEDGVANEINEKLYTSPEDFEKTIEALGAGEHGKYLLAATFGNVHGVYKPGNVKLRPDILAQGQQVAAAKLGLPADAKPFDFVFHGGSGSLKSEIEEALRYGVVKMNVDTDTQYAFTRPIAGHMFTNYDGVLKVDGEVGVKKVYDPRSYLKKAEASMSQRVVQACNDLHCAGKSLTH
# Mtb FBA inh conf = M. tuberculosis aldolase blockers, biochemical, fluorescence, strain H37Rv, confirmation; hit rate 78% among 5,600; shares compounds with FBA Mtb inh; purified M. tuberculosis FBA, fluorescence read-out; inhibition, % at 1 µM;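 further: 0% = vehicle wells and 100% = reference inhibitor wells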
# GDH-TPI counter-2 = GDH-TPI coupling enzyme inhibitors, artefact control for M. tuberculosis FBA inhibitor project, biochemical, fluorescence, high throughput; shares compounds with FBA Mtb inh; GDH-TPI coupled enzyme counterscreen; inhibition, % at 1 µM; hit rate 81% among 5,600; AID 652141, 2013; in the data active means inhibition above about 10%
# * = called active by the depositor; ? = inconclusive; . = not tested or not shown; + = active, no number; ! = a repeat was not active. Unless noted, no stated cut-off is given here; in the data, active means inhibition above about 27%; inactive means the rest.
SMILES,Rv3671c protease,Mtb UGM inh,Mtb bLac sens,FadD28 binding,GDH-TPI counter-1,FBA Mtb inh,Mtb FBA inh conf,GDH-TPI counter-2
Cc1ccc(-c2[nH]n3c(=O)c4c(nc3c2C)CCCC4)cc1,-2.8,-2.8,-1.6,-1.9,2.9,10.2,.,.
COc1ccc(C#Cc2ccc(C3=CC(=O)CC(C)(C)C3=O)cc2)cc1,.,.,.,-2.5,11.3,-3.7,.,.
CN(C)C=Nc1ccc2nc3c(cc2c1)[nH]c1ccccc13,-2.0,2.7,?,0.2,17.9,51.1*,172.3*,143.7*
COc1ccc(-c2nc3c(c(=O)[nH]c(=O)n3Cc3ccccc3)n2CCO)cc1,7.5,-2.3,-3.1,0.0,-3.1,38.9*,170.2*,142.9*
CC1(C(=O)N(CC(=O)NC2CCCC2)Cc2ccco2)CC(=O)N=C2C=CC=CN21 (stereo unspecified),-0.5,3.5,2.4,-0.2,15.5,65.0*,118.4*,71.9*
Cc1cccn2c(=O)c3cc(C#N)c(=O)n(-c4c(C)n(C)n(-c5ccccc5)c4=O)c3nc12,4.3,1.8,-4.2,0.2,7.1,0.8,.,.
Cc1[nH]n(S(=O)(=O)Cc2ccccc2)c(=O)c1N=Nc1ccccc1Cl,6.7,-0.1,98.7,-3.6,-4.8,40.3*,-4.2,-6.2
C=CCSc1nnc(-c2nnc(SCC=C)n2-c2ccccc2)n1-c1ccccc1,-1.6,1.1,1.6,-1.3,-2.5,0.3,.,.
CN(c1ccccc1)S(=O)(=O)c1cccc(NC(=O)CN2C(=O)NC3(CCCCC3)C2=O)c1,-2.3,-1.0,0.3,-3.5,6.4,37.8*,87.6*,52.3*
Cc1ccc(C)c(NC(=O)Cn2c(=O)n(-c3ccc(CC(=O)NCC4CCCO4)cc3)c(=O)c3ccccc32)c1 (stereo unspecified),3.2,0.4,5.0,.,.,.,.,.
COc1ccc(-c2nc3n(c(=O)c2C#N)CCS3)cc1,-3.6,-0.3,-4.3,-3.9,6.9,28.1*,32.4*,27.9*
CC1(C)Cc2c(c(-c3ccco3)nc3sc4c(NCCN5CCOCC5)ncnc4c23)CO1,0.3,1.5,87.3,-5.3,34.5*,27.4*,5.4,-0.8
N#Cc1ccc(-c2ccc(OCC(=O)NCCc3ccccc3)cc2)cc1,4.0,-1.0,3.8,-4.3,4.5,37.6*,4.7,1.8
Cc1cc(=O)oc2cc3c(cc12)OCCO3,0.6,0.2,-1.1,-0.1,8.2,61.7*,195.5*,161.9*
COc1cc2c(-c3ccc4[nH]ccc4c3)c(-c3ccc(C#N)cc3)oc(=O)c2cc1OC,-22.7,-0.6,87.4,-4.5,11.6,21.1,.,.
CCCc1cc(=O)oc2cc(C)cc(OCC(=O)N3CCC(C(=O)O)CC3)c12,-3.9,-1.8,-10.2,-0.9,9.8,96.5*,72.7*,64.7*
Cc1cc(=O)n2c(nc3ccccc32)[nH]1,1.3,0.2,-0.7,-3.7,-3.0,37.3*,64.2*,41.9*
Cn1cc(-c2csc(C(C)(O)c3cccnc3)n2)cn1 (stereo unspecified),.,.,.,-0.8,12.4,4.8,.,.
COc1ccc(-c2nnc(NC(=O)C3CCCN3S(=O)(=O)c3cccs3)o2)cc1 (stereo unspecified),-2.2,-0.7,0.7,-2.3,4.2,-1.4,.,.
CN(Cc1cnc2nc(N)nc(N)c2n1)c1ccc(C(=O)N[C@@H](CCC(=O)O)C(=O)O)cc1,2.6,-0.2,-0.4,-10.3,15.0,108.0*!,119.1*,108.4*
CNS(=O)(=O)c1cc(N)ccc1C,6.9,-0.5,-7.1,-0.1,0.0,-1.4,.,.
COCCNC(=S)N(C)[C@H]1C[C@H]2c3cc(N4CCN(C)CC4)ccc3CCN2C(=O)[C@H]1[C@H](C)O,.,.,.,-0.5,-3.3,0.0,.,.
C=C1CC(C(=O)N/N=C/c2ccc(O)cc2)C1,-7.2,2.4,-10.2,1.2,4.4,3.6,.,.
Oc1ccccc1N=N/C(=N/Nc1ccccc1O)c1ccccc1,1.0,1.9,24.2,-0.3,5.1,1.1,.,.
Nc1ccc2c(c1)nnn2-c1ccccc1,-0.6,2.3,96.7,-1.6,-7.2,30.6*,190.3*,151.6*
SMILES,Rv3671c protease,Mtb UGM inh,Mtb bLac sens,FadD28 binding,GDH-TPI counter-1,FBA Mtb inh,Mtb FBA inh conf,GDH-TPI counter-2
O=C1NC(c2ccccc2)C(C(=O)c2cccs2)C(O)(C(F)(F)F)N1 (stereo unspecified),6.4,1.2,-5.8,1.3,3.2,1.9,.,.
Cn1ccc2c(-c3ccc(C(N)=O)cc3)cc3c(c21)C1CCC3C1 (stereo unspecified),.,.,.,-0.4,.,53.2*,112.5*,103.1*
CSc1ccc(/C=C/C(=O)OCC(=O)NC2CCCCCC2)cc1,.,.,.,0.2,28.9,29.7*,+,196.0*
CCN(CC)CCCNc1nc(SC)nc2sc3c(c12)CCN(C)C3,0.4,-1.0,4.1,.,.,.,.,.
CC(c1ccccc1)N1CCn2c(nc3cc(NC(=O)NC4CCCCC4)ccc32)C1 (stereo unspecified),-6.4,1.8,0.3,-1.8,1.9,56.9*,55.8*,52.2*
CCOC(=O)N/N=C/c1ccc(F)cc1F,-6.7,-1.7,7.7,-4.4,5.2,1.1,.,.
CC(C)OCCCNC(=O)c1cc(-c2cccs2)nc2ccccc12,-0.4,4.5,0.0,-3.5,16.9,93.4*,88.4*,82.8*
CC(C#N)(Nc1ccc(Cl)cc1)c1cccnc1 (stereo unspecified),-4.6,-0.4,-12.4,-1.9,9.8,27.5*,+,+
CC1(C(=O)NCc2ccccc2)CCC(=O)N1C1CC1 (stereo unspecified),.,.,.,-3.1,.,-2.9,.,.
CCC(O)(Cc1ccccn1)Cc1ccccn1,.,.,.,.,-2.6,4.4,.,.
CCNC(=O)C1CCCN(Cc2ccc(C(=O)OCC)cc2)CC1 (stereo unspecified),.,.,.,-5.1,9.7,-1.0,.,.
CC1(C)CC(=O)c2cc(OCC(=O)NCc3cccnc3)ccc2O1,-5.9,-1.5,-8.5,-1.5,-0.9,62.0*,-3.5,-6.3
CCOC(=O)c1sc(C)c2c1NC(C)(c1cccs1)NC2=O (stereo unspecified),-6.0,2.6,5.9,-2.6,9.6,35.2*,147.1*,109.4*
NC(c1cccc(F)c1)c1nc(-c2ccc(Cl)cc2)cs1 (stereo unspecified),.,.,.,-3.4,-1.8,-0.7,.,.
COc1cc2cc(CN(Cc3cccnc3)C(=O)NCc3ccccc3)c(=O)[nH]c2cc1OC,6.5,-0.7,-13.9,-2.0,26.0,32.4*,25.8,19.7*

# Bioassay records from PubChem BioAssay.
